CYP2C19 inhib: human CYP2C19 inhibition; P33261; CYP2C19 Supersomes, luciferin-H EGE luminescence, 30 min; 21% of 96,000 active; AID 778; inhibition, % at 5 µM;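 active means CYP2C19 inhibition above a set limit at 5 µM in the primary screen, cut at about 50% in these data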;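 further: plate controls were negative control wells for no effect and 2.5 mM tranylcypromine positive control for full effect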
CYP2C9 inhib: human CYP2C9 inhibition. P11712. CYP2C9 Supersomes, luciferin-H conversion, luminescence. inhibition, % at 5 µM. 20% of 96,000 active;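 active means blocking of liver enzyme CYP2C9 beyond about 50% at 5 µM, limit read from the data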
Target sequence (P11712 whole entry, looked up): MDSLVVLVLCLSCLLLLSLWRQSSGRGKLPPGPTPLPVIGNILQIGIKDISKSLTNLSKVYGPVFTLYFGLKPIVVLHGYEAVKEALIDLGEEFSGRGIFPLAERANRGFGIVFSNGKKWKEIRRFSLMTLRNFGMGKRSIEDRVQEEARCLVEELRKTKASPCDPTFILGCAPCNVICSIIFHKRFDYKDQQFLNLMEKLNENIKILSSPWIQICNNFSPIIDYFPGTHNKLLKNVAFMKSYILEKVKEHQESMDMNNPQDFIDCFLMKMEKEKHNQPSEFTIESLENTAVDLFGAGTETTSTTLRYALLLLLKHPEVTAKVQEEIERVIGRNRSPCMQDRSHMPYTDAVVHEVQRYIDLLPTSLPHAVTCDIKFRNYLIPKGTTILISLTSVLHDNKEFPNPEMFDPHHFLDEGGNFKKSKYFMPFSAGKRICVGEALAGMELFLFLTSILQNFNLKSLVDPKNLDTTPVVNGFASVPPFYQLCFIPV
CYP2C9 activ: CYP2C9 (human) activation; P11712; recombinant CYP2C9, luciferin-H conversion, luminescence; stronger effect = higher value; factor 1 = untreated enzyme, 0 = blocked; activation factor at 5 µM; 1.4% of 96,000 active; AID 1024;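 active means activation factor of 2 or more for CYP2C9 at a 5 µM dose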;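 further: 0 = sulfaphenazole-blocked wells and 1 = vehicle-only wells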
Cav3 T inh: human Cav3.2 channel inhibition, primary screen; B-score at 10 µM; Cav3.2-expressing cells, Fluo-4 calcium fluorescence FDSS; stronger effect = lower value; 4% of 100,000 active; O95180;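 active means single-dose well whose peak fluorescence ratio is a statistical outlier from its plate by either plate-standardised score or position-corrected B-score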
CYP2C19 act: activators of human cytochrome P450 2C19; activation factor at 5 µM; recombinant CYP2C19, luciferin-H EGE luminescence; stronger effect = higher value; 0 = fully inhibited enzyme, 1 = untreated enzyme; 96,000 tested, under 10 active; P33261;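 active means activation factor of at least 2 at 5 µM in the primary screen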;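 further: 0 = wells with 2.5 mM tranylcypromine and 1 = vehicle-only wells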
* hit, by the source's call; · = no result shown. Compounds with a hit are over-represented: about 27% of the library has one in this group of screens.

SMILES	CYP2C19 inhib	CYP2C9 inhib	CYP2C9 activ	Cav3 T inh	CYP2C19 act
CCCn1cc(SCC(=O)NCc2ccc3c(c2)OCO3)c2ccccc21	28.5	41.9	0.6	-2.3	0.7
COC(=O)[C@@H](NC(=O)NC1CCCc2ccccc21)C(C)C (stereo partly drawn)	6.1	3.0	1	-0.276	0.9
CCOc1cc(C)c(-c2onc(C(F)(F)F)c2-c2csc(C)n2)c(O)c1	75.6*	21.4	0.8	-2.76	0.2
c1ccc2c(c1)Cc1cc(CN3CCOCC3)ccc1-2	61.9*	15.4	0.8	0.309	0.4
O=C(CCc1ccc(S(=O)(=O)N2CCOCC2)cc1)Nc1nccs1	37.1	21.0	0.8	0.314	0.6
C#CC(C)(C)NC(=O)c1ccccc1OC	-15.3	-138.1	2.4*	0.521	1.2
CN1CCN(C2=C(Cl)C(=O)N(c3ccc(Cl)c(Cl)c3)C2=O)CC1	78.9*	37.7	0.6	0.474	0.2
CCC(=O)N1CCc2cc(Br)cc(S(=O)(=O)C3(C(=O)OC)CC3)c21	3.3	21.6	0.8	1.39	1
COc1ccc2[nH]c3c(=O)n(CCCCC(=O)N4CCCC4)c(=S)[nH]c3c2c1	31.0	59.9*	0.4	1.13	0.7
Cc1[nH]n(-c2ccccc2)c(=O)c1N=Nc1nccs1	7.2	57.7*	0.4	-3.49	0.9
CCCCn1c(-c2ccco2)nc2ccccc2c1=O	29.2	23.5	0.8	-0.825	0.7
COC(=O)c1cc(Br)c(=O)n(-c2ccc(F)cc2)c1	89.2*	14.7	0.9	1.11	0.1
CCOC(=O)N1CCC(N2Cc3cccc(C(=O)NC(C)c4ccc5c(c4)OCCO5)c3C2=O)CC1 (stereo not drawn)	82.4*	98.5*	0	-0.161	0.2
O=C(Nc1ccccc1Oc1ccccc1)C1CC1	69.7*	48.4	0.5	-0.0493	0.3
Fc1ccc(C2CC(c3ccco3)n3ncnc3N2)cc1 (stereo not drawn)	·	·	·	-0.395	·
CC1CCc2nn(CC(=O)N3CCc4ccccc43)cc2C1 (stereo not drawn)	25.6	22.9	0.8	-0.0686	0.7
COc1cc(C)c(S(=O)(=O)NCc2ccc3c(c2)OCO3)cc1C	99.6*	83.9*	0.2	-1.25	0
CCOC(=O)N1CCN(C(=O)CN(C)S(=O)(=O)c2ccc3c(c2)C(C)(C)C(=O)N3C)CC1	5.3	20.1	0.8	·	0.9
COc1ccc(-c2nc(CSCC(=O)NCCC3=CCCCC3)c(C)o2)cc1OC	60.0*	46.0	0.5	-3.38	0.4
N/C(COc1ccc(F)cc1)=N\NC(=O)c1cccnc1Oc1ccccc1	2.9	1.0	1	1.5	1
COc1ccc(S(=O)(=O)NCCSC(C)(C)C)cc1	95.9*	15.6	0.8	-0.206	0
NC(=O)C1CCN(c2nc(-c3ccccc3)nc3ccccc23)CC1	21.4	53.7*	0.5	·	0.8
Cc1ccc(/C=C2\SC(=S)N(c3c(C)n(C)n(-c4ccccc4)c3=O)C2=O)cc1	34.5	37.6	0.6	-5.02*	0.7
O=C(Nc1ccc(Cl)c(C(F)(F)F)c1)C1CCCN(S(=O)(=O)c2cnc[nH]2)C1 (stereo not drawn)	93.3*	93.8*	0.1	0.542	0.1
COc1ccc(C(=O)N[C@H](C(=O)NCC2CCCCC2)C(C)C)cc1	26.2	25.6	0.7	-1.36	0.7
SMILES	CYP2C19 inhib	CYP2C9 inhib	CYP2C9 activ	Cav3 T inh	CYP2C19 act
O=C1C=C(c2ccc(Cl)cc2)OC2(CCCC2)O1	24.1	36.1	0.6	-0.584	0.8
CCC(=O)Nc1ccc(NC(=O)c2c(C)nc3ccccn23)cc1	2.2	5.4	0.9	·	1
O=C(Cc1ccccc1)NNC(=O)Nc1cccc(Cl)c1	0.0	-1.7	1	-1.06	1
O=C1CC(c2ccccc2)Cc2nc3ncnn3cc21 (stereo not drawn)	98.9*	6.9	0.9	-0.105	0
Cc1ccc(S(=O)(=O)N(CC(=O)NCc2ccco2)C2CCCCC2)cc1	·	·	·	0.0696	·
CCOC(=O)C1=C(C)NC(=S)N(C(C)=O)C1c1ccc(Cl)cc1 (stereo not drawn)	·	·	·	-5.53*	·
CCOC(=O)c1ccc(N2C(=O)CC(N3CCC(C(N)=O)(N4CCCCC4)CC3)C2=O)cc1 (stereo not drawn)	·	·	·	0.7	·
